From PubChem BioAssay (NCATS) come the findings set out here.

Inconclusive results are not listed. Calls of active or inactive are those of the source. Calls follow the shape of the dose curve; as a rule, active = well fitted curve in the direction sought with a large enough effect; inconclusive = small, poorly fitted or top-dose-only effect, or another doubt; inactive = no such curve, though single readings can be large; an effect the other way counts as inactive or inconclusive. Numbered stars: 1 amine (or outer) side, 2 acyl side, 3 side chain; on linkers, the order of the positions; unused ones are H or OH. Square brackets hold non-standard residues; d marks the D form. Peptide text beside a SMILES is read from it. X1 = CCCCCCCCCC(=O)[C@H](C(=O)[*:2])[C@@H]1CNC(=O)[C@@H](N[*:1])CS1

The test system of experiment [1] is Zika virus NS2B-NS3 protease (linked construct). The experiment in a line: Primary screen NINDS Rhodamine qHTS for Zika virus inhibitors (AID 1347160). Also: nearly all actives have a fitted effect of over 55% in size. Also: potency is read from the fitted curve at half-maximal effect. The gist of the method:
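Kinetic fluorescence (Ex 480 nm, Em 540 nm) over 15 min with 1.5 microM Rhodamine110 peptide and 25 nM linked protease.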
A general note: In qHTS, concentration-response curves come from the screen itself.

The nature of experiment [2]: Panc-1005 Cancer Cell Toxicity qHTS against the NCATS CANVASS Library (AID 1347349). Also: series mostly up to about 38 µM; nearly all actives have a fitted effect of over 60% in size. The gist of the method:
(§1)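 ATP content after 72 h treatment, detected by CellTiter-Glo luminescence (15min room-temperature development), reflects cell viability. Wells contained 1000 cells and received compounds at 11 concentrations.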

A short description of experiment [3]: SW1088 Cancer Cell Toxicity qHTS against the NCATS CANVASS Library (AID 1347350). Also: nearly all actives have a fitted effect of over 75% in size. The gist of the method:
as §1

Experiment [4] can be described thus: COV-362 Cancer Cell Toxicity qHTS against the NCATS CANVASS Library (AID 1347352). Also: series mostly up to about 38 µM. The gist of the method: (§2)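 Cells at 1000/well were given compound 4 h after plating in an 11-point series. Viability was read by CellTiter-Glo luminescence after 72 h at 37 degrees C.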
The nature of experiment [5]: A2780 Cisplatin Sensitive Ovarian Cancer Cell Toxicity qHTS against the NCATS CANVASS Library (AID 1347353). Also: nearly all actives have a fitted effect of over 60% in size. The gist of the method: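 A2780 cells, 750/well, settled 4 h at 37 °C, then treated with an 11-point compound series for 72 h. Viability was read as ATPLite luminescence after 10 min at room temperature, with bortezomib as control.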
The nature of experiment [6]: UWB1.289-WTBRCA1 Cancer Cell Toxicity qHTS against the NCATS CANVASS Library (AID 1347354). The gist of the method: as §2
The nature of experiment [7]: HEK-293 Cancer Cell Toxicity qHTS against the NCATS CANVASS Library (AID 1347355). Also: series mostly up to about 46 µM; nearly all actives have a fitted effect of over 65% in size. The gist of the method: as §2
The subject of experiment [8] is NAD(P)H diaphorase (Clostridium kluyveri). In words: Diaphorse counterscreen qHTS: Assay Interference Panel against the NCATS CANVASS Library (AID 1347362). The gist of the method: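 Counterscreen for coupling-enzyme interference: resorufin fluorescence from resazurin/NADH turnover, read after 5 min at room temperature. Compounds were tested over an 11-point series after 15 min dark preincubation with diaphorase in PBS-Tween.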

A short description of experiment [9]: KB-8-5-11 Cancer Cell Toxicity qHTS against the NCATS CANVASS Library (AID 1347364). Also: nearly all actives have a fitted effect of over 75% in size. The procedure, abridged: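 KB-8-5-11 cells, 500/well in DMEM + 10% FBS, given compounds in an 11-point series. Incubated 72 h at 37 °C. Viability by CellTiter-Glo luminescence. Confirmation also run with 1 uM tariquidar.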
Experiment [10] is described as follows: SDT Cancer Cell Toxicity qHTS against the NCATS CANVASS Library (AID 1347365). Also: nearly all actives have a fitted effect of over 60% in size. Also: potency is read from the fitted curve at half-maximal effect. The gist of the method:
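SDT dog glioma cells (500/well) exposed to an 11-point compound series for 72 hr at 37C, 5% CO2. Cytotoxicity read as ATP content by CellTiterGlo luminescence; bortezomib titration as control.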

The nature of experiment [11]: G06 Cancer Cell Toxicity qHTS against the NCATS CANVASS Library (AID 1347368). Also: series mostly up to about 46 µM; nearly all actives have a fitted effect of over 60% in size. The procedure, abridged: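 G06 dog glioma cells, 500 per well, exposed 72 hr at 37C, 5% CO2 to compounds in an 11-point series. Cytotoxicity read as ATP content by CellTiterGlo luminescence.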
In experiment [12] the target is Nuclear receptor subfamily 1 group I member 3 (Homo sapiens) (UniProt Q14994). In words: qHTS for Constitutive Androstane Receptor (CAR) Antagonist screened against the NCATS CANVASS Library (AID 1347372).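 Also: cells stimulated with 50 nM CITCO agonist so inhibition reflects antagonism; luciferase from CYP2B6 promoter reporter driven by hCAR in HepG2 cells; series mostly up to about 46 µM.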 The procedure, abridged: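 HepG2-CYP2B6-hCAR double-stable cells plated, 4hr attach; cpd pin-transferred; CITCO 50 nM final; 24hr 37C/5% CO2; CellTiter-Fluor 1hr (fluorescence), then ONE-Glo luminescence.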

The nature of experiment [13]: qHTS for Hypoxia signaling pathway (HIF-1) agonists against the NCATS CANVASS Library (AID 1347375). The procedure, abridged: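 HRE-bla ME-180 cells (0.5% dialyzed FBS) were pre-incubated 5 hrs at 37C, then exposed to compounds in an 11-point series for 17 hrs. Read-out was CCF4-AM beta-lactamase FRET (460/530 nm emissions), with CellTiter-Glo viability in the same wells.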

A short description of experiment [14]: DH5-alpha competent E. coli microbial cell viability qHTS against the NCATS CANVASS Library (AID 1347377). The conditions noted are these: outcome: dose series up to 46.1 µM unless noted. The gist of the method:
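DH5-alpha E. coli suspension was exposed to an 11-point compound series overnight at 37 °C. Viable cells quantified by ATP luminescence (BacTiter-Glo) after 20 min at room temperature.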

The nature of experiment [15]: qHTS for Activators of p53 Stress Response Pathway screened against the NCATS CANVASS Library (AID 1347388). The gist of the method:
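Beta-lactamase reporter driven by p53 response elements in HCT-116 cells, read as the 460 nm/530 nm emission ratio after CCF4 loading, following 16 h of exposure to an 11-point series. Cell viability was measured in the same wells by CellTiter-Glo luminescence.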

The nature of experiment [16]: qHTS for activators of Nrf2/ARE signaling pathway screened against the NCATS CANVASS Library (AID 1347391). Also: nearly all actives have a fitted effect of over 60% in size. The gist of the method: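 ARE-bla HepG2 beta-lactamase reporter cells exposed to compounds for 16 h at 37C; CCF4 substrate 2 h, fluorescence at ex 405 nm, em 460/530 nm. Viability by CellTiter-Glo luminescence.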
A short description of experiment [17]: qHTS for activators of dead-cell proteases activity screened against the NCATS CANVASS Library (AID 1347392).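 Also: luminescence from protease leaking out of membrane-damaged cells cleaving impermeant substrate; rising signal means more cytotoxicity.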 The gist of the method: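 Compounds are pin-transferred onto attached HepG2 cells, giving 11 final concentrations. After 5 h at 37C, AAF-aminoluciferin reagent is added and luminescence is recorded at room temperature.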
A short description of experiment [18]: qHTS for inhibitors of Wild type Zika virus screened against the NCATS CANVASS Library (AID 1347396).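 Also: ATP luminescence of surviving cells so rescue from viral cell killing; series mostly up to about 46 µM.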 The gist of the method: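 Protection against wild-type Zika cytopathic effect is measured in African green monkey Vero 766 cells exposed to an 11-point compound series. Surviving cells are quantified by CellTiter Glo luminescence after 72 h.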
A short description of experiment [19]: Redox Reaction Profiling qHTS: Assay Interference Panel against the NCATS CANVASS Library (AID 1347401). The gist of the method: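 Cell-free redox surrogate: 5 uM resazurin + 200 uM DTT, 50 mM HEPES pH 7.3/50 mM NaCl; cpds pinned, 11-pt qHTS; Ex525/Em598 read t0 and t=15 min, dark.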
The nature of experiment [20]: qHTS assay for small molecule disruptors of mitochondrial membrane potential screened against the NCATS CANVASS Library (AID 1347389). The gist of the method:
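HepG2 cells (2,000/well) plated overnight, then exposed to compounds in 11-point qHTS series for 1 h at 37C before 30 min Mito-MPS dye; depolarization read as fall in red aggregate (590 nm) to green monomer (535 nm) fluorescence.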

Sequence of Nuclear receptor subfamily 1 group I member 3 (Homo sapiens) (Q14994 whole entry, looked up): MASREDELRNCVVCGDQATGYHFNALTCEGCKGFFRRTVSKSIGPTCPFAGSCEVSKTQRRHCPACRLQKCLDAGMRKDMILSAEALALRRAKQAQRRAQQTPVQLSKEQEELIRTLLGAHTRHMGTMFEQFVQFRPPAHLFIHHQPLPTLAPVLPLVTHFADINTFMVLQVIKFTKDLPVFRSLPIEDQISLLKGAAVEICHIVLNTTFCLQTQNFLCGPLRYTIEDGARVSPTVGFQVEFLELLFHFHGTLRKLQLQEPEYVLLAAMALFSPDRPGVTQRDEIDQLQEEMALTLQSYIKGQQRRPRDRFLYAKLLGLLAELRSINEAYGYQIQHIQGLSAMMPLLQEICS

Turning to `O=Cc1ccc2n1C[C@@]1(C[C@H](O)[C@@H](CO)O1)OC2`, the Potency entry in [1], in experiment [2], in experiment [3], in experiment [4], in [5] and in experiment [6] was “inactive” in each case. The Potency result in experiment [7], in experiment [8], in experiment [9], in experiment [10], in [11] and in [12] was “inactive” throughout. Moreover, the Potency result in [13], in experiment [15], in [16], in [17], in experiment [18] and in experiment [19] was “inactive” throughout. In addition, the call in [14] was inactive.
In the case of `CCCCCCCCCC(=O)[C@@H]1C(=O)N[C@@H](CC(C)C)C(=O)N[C@H](C)C(=O)N2CCC[C@H]2C(=O)N[C@@H](C(C)C)C(=O)N[C@H]2CS[C@H]1CNC2=O` (cyclo(L[dA]PV[X1])), the Potency in experiment [1] is 4.4 µM (active). Besides, the Potency entry in [2], in experiment [4], in [5], in experiment [6], in [7] and in experiment [9] was “inactive” each time. For the same compound, the Potency entry in experiment [12], in experiment [13], in [15], in [20], in experiment [17] and in experiment [19] was “inactive” in each case.
For `C/C(=C\[C@H](C)C(=O)CCCC1CC(=O)NC(=O)C1)C(O)[C@@H](C)[C@H](O)C/C=C/CC/C=C/C(=O)O` (stereo partly drawn), the Potency in experiment [1] is 55.3 µM (active). Further, the Potency result in experiment [2], in [4], in [5], in experiment [6], in experiment [7] and in experiment [8] was “inactive” each time. Also, the Potency result in experiment [9], in experiment [10], in [12], in experiment [13], in experiment [15] and in experiment [20] was “inactive” in each case. Also, the Potency entry in experiment [16], in [17] and in experiment [18] was “inactive” throughout. The compound was called inactive in experiment [14].
For the compound `CC1(C)[C@H](Br)CC[C@]23C[C@]4(C)C(=O)CC12C[C@H]34`, the Potency entry in experiment [1], in [2], in [3], in experiment [4], in experiment [5] and in [6] was “inactive” each time. The Potency entry in experiment [7], in experiment [8], in experiment [9], in experiment [10], in experiment [11] and in experiment [12] was “inactive” in each case. Besides, the Potency result in experiment [13], in experiment [15], in experiment [20], in experiment [16], in experiment [17] and in experiment [18] was “inactive” in each case. Also, the Potency entry in experiment [19] is “inactive”. The outcome in experiment [14] was inactive.
In the case of `C=C(C)[C@@H]1CC[C@]2(C)CC[C@]3(C)[C@H](CC[C@@H]4[C@@]5(C)CC[C@H](O)C(C)(C)[C@@H]5CC[C@]43C)[C@@H]12`, the Potency entry in experiment [1], in experiment [2], in [3], in experiment [4], in experiment [5] and in experiment [6] was “inactive” throughout. Also, the Potency result in experiment [7], in experiment [8], in experiment [9], in experiment [10], in [11] and in experiment [12] was “inactive” each time. Moreover, the Potency result in experiment [13], in experiment [15], in experiment [20], in experiment [16], in experiment [17] and in experiment [18] was “inactive” throughout. In addition, the Potency entry in experiment [19] was “inactive”. Further, the outcome in experiment [14] was inactive.
As for `Cc1cc(O)cc2oc(C[C@H](C)O)cc(=O)c12`, the results for the Potency in experiment [1] and in [10] were 44 µM (active) and 1.48 µM (active), respectively. Further, the Potency result in experiment [2], in experiment [3], in experiment [4], in experiment [5], in experiment [6] and in [7] was “inactive” in each case. The Potency entry in [8], in [9], in experiment [12], in [13], in experiment [15] and in experiment [20] was “inactive” throughout. Further, the Potency result in experiment [16], in [17], in [18] and in [19] was “inactive” in each case. Besides, the compound was called inactive in experiment [14].
